Experiment in all cases: NCI-60 one-dose screen, 48 h (100 = growth as untreated, 0 = no growth, -100 = all killed)
What all share (conditions): 10 µM unless noted

In test [1] the test system is SR leukemia.
Test [2] relates to RPMI-8226 leukemia.
The test system of test [3] is OVCAR-8 ovarian.
In test [4] the test system is OVCAR-5 ovarian.
In test [5] the test system is OVCAR-4 ovarian.
The subject of test [6] is SK-OV-3 ovarian.
Test [7] has as its system IGROV1 ovarian.
The subject of test [8] is OVCAR-3 ovarian.
In test [9] the test system is HS 578T breast.
In test [10] the test system is NCI/ADR-RES ovarian.
Test [11] relates to T-47D breast.
Test [12] deals with BT-549 breast.
In test [13] the test system is MDA-MB-435 melanoma.
Test [14] concerns SW-620 colon.
Test [15] relates to MCF7 breast.
Test [16] relates to HCT-116 colon.
For test [17], the system named is HCC-2998 colon.
The test system of test [18] is KM12 colon.

This is part of a sample that, as a whole, favours compounds with a hit. Of some 83,000 tested, about 20% had one in any assay.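 Step 1: grow cells in 96-well plates. Step 2: add test compound at a single concentration. Step 3: incubate 48 h. Step 4: record percent growth.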 Values without a mark were called inactive. Calls of active or inactive are those of the source. How the source made its calls: active means growth percent below 10; inactive means the rest.

Turning to `O=C(Nc1cccnc1Nc1ccc(Cl)cc1)c1cn(Cc2cccc(Oc3ccccc3)c2)nn1`, the growth in test [1] is 21.5%; in [2], 40.9%; in test [3], 53.8%; in [4], 101%; in test [5], 83.9%; in test [6], 53%. Besides, the growth was 77.6% in test [7]; 30.7% in [8]; 39.9% in [9]; 14.4% in test [10]; 48.1% in [11]; 52.2% in [12]. Further, the growth in [13] is -30.2% (active); in test [14], 36.5%; in test [15], 19.6%; in [16], 23.4%; in [17], 63.9%; in [18] it was 31.8%.

Consider `Nc1ncnc2c1N=C(c1ccc(Cl)cc1)CC(c1cccc(Nc3ccnc4cc(Cl)ccc34)c1)N2` (centres undefined), for which the growth was -12.6% (active) in test [1]; -20.5% (active) in [2]; 77.9% in test [3]; 111% in [4]; 70.7% in [5]; 80.5% in test [6]. In addition, the growth is 66.7% in test [7]; 80.6% in test [8]; 68.2% in [9]; 73.1% in test [10]; 85.9% in [11]; 78.5% in [12]. For the same compound, the growth is 58% in test [13]; 72.2% in test [14]; 19.5% in [15]; 14.9% in test [16]; 70.4% in test [17]; 56.1% in test [18].

For the compound `CCOC(=O)C1=C(c2ccccc2)N=C2N(c3ccccc3)N=C(C(C)=O)N2C1c1ccc(F)cc1` (centres undefined), the growth in test [1] was 97.1%; in [2], 89.3%; in test [3], 99.3%; in test [4], 102%; in [5], 97.9%; in test [6], 107%. Also, the growth in test [7] is 96.3%; in test [8], 105%; in test [9], 92.1%; in test [10], 109%; in [11], 98.8%; in test [12] it was 101%. Further, the growth in [13] was 102%; in [14], 99.9%; in test [15], 95.1%; in test [16], 97.8%; in test [17] it was 115%; in test [18], 97.6%.

Regarding `CN(C)Cc1cc(C(C)(C)C)cc(Br)c1O`, the growth was 107% in [1]; 96.9% in test [2]; 106% in test [3]; 107% in test [4]; 102% in test [5]; 97.4% in test [6]. For the same compound, the growth in test [7] was 108%; in test [8] it was 114%; in [9], 30.7%; in test [10] it was 106%; in [11] it was 99.6%; in test [12], 114%. In addition, the growth in [13] was 101%; in test [14], 87.7%; in test [15], 87.9%; in [16] it was 103%; in test [17], 109%; in [18], 109%.

Consider `CCn1cc(C(=O)O)c(=O)c2cc(F)c(N3CCN(CC(=O)Nc4ccccc4)C(C)C3)c(F)c21` (centres undefined), for which the growth in test [1] is 109%; in test [2] it was 102%; in [3] it was 98.3%; in test [4], 98.3%; in [5] it was 82.4%; in [6], 90.7%. Besides, the growth in [7] is 103%; in test [8], 104%; in [9] it was 91.1%; in test [10], 96.7%; in test [11], 95.4%; in test [12], 106%. Also, the growth in [13] is 97.1%; in test [14], 105%; in test [15], 92.7%; in test [16], 99.9%; in test [17] it was 99.9%; in [18], 99.9%.

On to `CCN1C(=O)N(c2ccccc2)C2NC(=S)N(/N=C/C=C/c3ccccc3OC)C21` (centres undefined), for which the growth was 17.4% in test [1]; 14.7% in [2]; 9.48% (active) in test [3]; 27.8% in [4]; 45.5% in test [5]; 31.6% in test [6]. Further, the growth is 3.96% (active) in test [7]; 4.35% (active) in test [8]; 20.2% in test [9]; 6.95% (active) in test [10]; 42.3% in test [11]; 20.4% in [12]. The growth in [13] was -27.5% (active); in test [14], 22.2%; in [15] it was 7.64% (active); in [16], 9.02% (active); in test [17], 14.8%; in test [18], 11.3%.

Take `COc1ccc2c(c1)CC[C@@H]1[C@@H]2CC[C@]2(C)c3c(cc(C#N)c4c3sc3ccccc34)C[C@@H]12`: the growth is 89.3% in test [1]; 95.8% in [2]; 101% in test [3]; 80.6% in test [4]; 107% in [5]; 108% in test [6]. Also, the growth in test [7] is 101%; in test [8], 108%; in test [9], 94.6%; in [10] it was 101%; in [11] it was 102%; in test [12], 114%. Besides, the growth is 105% in test [13]; 99.5% in test [14]; 106% in test [15]; 108% in test [16]; 92.7% in test [17]; 109% in test [18].

`Nc1c(Br)cc2c(c1Br)Cc1cc([N+](=O)[O-])ccc1-2`: the growth is 64.3% in [1]; 91.3% in test [2]; 95.4% in test [3]; 112% in test [4]; 85.4% in test [5]; 92.2% in test [6]. Also, the growth in test [7] is 135%; in [8], 111%; in test [9], 104%; in test [10], 104%; in test [11], 58.3%; in test [12], 110%. Also, the growth in test [13] is 108%; in test [14], 103%; in test [15], 33.8%; in [16], 95.3%; in test [17], 104%; in [18] it was 99.1%.

Source of the values: PubChem BioAssay (NCI).
